miR-122 inh: miR-122 suppressors via Renilla sensor increase, primary screen, cell-based, Huh7 psiCHECK-miR122, Renilla luciferase, single point; 48 h; activation, % at 12.5 µM; 340,000 compounds, 0.14% hits; AID 623901, 2012;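 active = mean activation of 30% or more, with every replicate also reaching 30%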;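 note: 0% = median of neutral control wells and 100% = median of positive control wells; higher luciferase signal means stronger suppression of miR-122 activity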
Active calls of the source: *. This excerpt belongs to a sample that is enriched for hits.

SMILES | miR-122 inh
Cc1ccc(S(=O)(=O)NC(=NCc2ccccc2)c2ccc(F)cc2)cc1 | -116
C[C@H](CO)N1C[C@H](C)[C@@H](CN(C)Cc2cccnc2)Oc2cc(-c3ccccc3)ccc2S1(=O)=O | -24
OC(CNCCC1C=Nc2ccccc21)Cn1c2ccc(Cl)cc2c2cc(Cl)ccc21 (stereo not drawn) | 55*
c1cnc(N2CCN(Cc3c[nH]c4ccccc34)CC2)nc1 | 38*
C[C@H]1CN([C@@H](C)CO)S(=O)(=O)c2ccc(-c3ccc(C(=O)N(C)C)cc3)cc2O[C@H]1CN(C)C(=O)C1CCOCC1 | 7
CC(=O)c1cccc(S(=O)(=O)NCC2CCCCC2)c1 | 51*
CCC(=O)Nc1ccc2c(c1)OC[C@@H](C)N(C(=O)CN1CCOCC1)C[C@H](C)[C@@H](OC)CN(C)C2=O | 0
C/C=C/c1ccc([C@@H]2[C@@H](CN(C(=O)COC)C(C)C)N(C(C)=O)[C@H]2CO)cc1 | 50*
C[C@@H]1CN([C@H](C)CO)C(=O)c2cc(-c3cccc(F)c3)cnc2O[C@@H]1CN(C)S(C)(=O)=O | 10
CCOc1ccccc1NS(=O)(=O)c1ccc2c(c1)N(C)CCO2 | -91
CCCN(C)C[C@H]1Oc2cc(C#CC3(O)CCCC3)ccc2S(=O)(=O)N([C@H](C)CO)C[C@H]1C | -2
COc1cccc(C#Cc2ccc3c(c2)O[C@H](CN(C)S(=O)(=O)c2ccccc2F)[C@H](C)CN([C@H](C)CO)S3(=O)=O)c1 | -21
C[C@H]1CN([C@@H](C)CO)C(=O)c2cc(C#CC3CC3)cnc2O[C@H]1CN(C)Cc1ccncc1 | 5
CCOc1ccc(S(=O)(=O)Nc2cccc(Cl)c2)cc1 | -90
COc1ccccc1CNC(=O)C[C@H]1CC[C@H]2[C@@H](COc3ccc(NS(=O)(=O)c4ccc(C)cc4)cc3C(=O)N2C)O1 | -807
Cc1ccc(S(=O)(=O)N(C)C[C@@H]2Oc3ncc(-c4cccc(C(F)(F)F)c4)cc3C(=O)N([C@H](C)CO)C[C@@H]2C)cc1 | 9
C[C@H]1CN([C@@H](C)CO)C(=O)c2cc(-c3cncnc3)cnc2O[C@H]1CN(C)Cc1ccncc1 | 3
C[C@H](CO)N1C[C@H](C)[C@H](CN(C)Cc2ccccc2F)Oc2ncc(/C=C/c3ccccc3)cc2C1=O | -3
O=C(COc1cccc2ccccc12)Nc1nc2ccccc2[nH]1 | 32*
CCCNC(=O)N(C)C[C@H]1Oc2cc(C#CCOC)ccc2S(=O)(=O)N([C@@H](C)CO)C[C@@H]1C | -18
COc1ccc(NC(=O)Nc2ccc3c(c2)OC[C@H](C)NC[C@@H](C)[C@H](OC)CN(C)C3=O)cc1 | -3
COc1ccc(C#Cc2ccc3c(c2)O[C@H](CN(C)C(=O)CN2CCOCC2)[C@H](C)CN([C@@H](C)CO)S3(=O)=O)cc1 | 54*
CN1C(=O)c2cc(NC(=O)c3ccc(C(F)(F)F)cc3)ccc2OC[C@@H]2O[C@H](CC(=O)NCc3ccc4c(c3)OCO4)CC[C@@H]21 | 33*
COCC(=O)N(C)C[C@@H]1Oc2cc(-c3cncnc3)ccc2S(=O)(=O)N([C@@H](C)CO)C[C@H]1C | 0
Cc1ccccc1C(=O)Oc1ccc(Br)cc1C(=S)N1CCCC1 | -114
SMILES | miR-122 inh
Cc1ccc(-c2cnc3c(c2)C(=O)N([C@H](C)CO)C[C@@H](C)[C@H](CN(C)C(=O)Cc2cccnc2)O3)cc1 | 7
COc1ccc(-c2cnc3c(c2)C(=O)N([C@@H](C)CO)C[C@H](C)[C@@H](CN(C)C(=O)C2CCOCC2)O3)cc1 | 0
Cc1cc(C)c(S(=O)(=O)NC(C)C)c(C)c1-n1cnnn1 | -91
COc1cccc(Nc2nc(NCC3CCCO3)c3ccccc3n2)c1 (stereo not drawn) | 51*
C[C@H]1CN([C@@H](C)CO)S(=O)(=O)c2ccc(/C=C/c3ccccc3)cc2O[C@@H]1CN(C)C(=O)Nc1cccc(F)c1 | -29
Cc1ccc(-c2cnc3c(c2)C(=O)N([C@@H](C)CO)C[C@H](C)[C@@H](CN(C)C(=O)Cc2ccncc2)O3)cc1 | 7
COc1cccc(NC(=O)N(C)C[C@@H]2Oc3ncc(C#Cc4cccnc4)cc3C(=O)N([C@@H](C)CO)C[C@H]2C)c1 | 2
COCC#Cc1cnc2c(c1)C(=O)N([C@@H](C)CO)C[C@H](C)[C@@H](CN(C)C(=O)C1CCOCC1)O2 | -3
C[C@@H]1CN([C@H](C)CO)C(=O)c2cc(C#CCC3CCCC3)cnc2O[C@H]1CN(C)C(=O)CC1CC1 | -6
COc1cccc(-c2ccc3c(c2)O[C@H](CN(C)C(=O)C2CCOCC2)[C@H](C)CN([C@@H](C)CO)S3(=O)=O)c1 | 39*
C[C@H]1CN([C@@H](C)CO)C(=O)c2cc(C3=CCCC3)cnc2O[C@H]1CN(C)C(=O)C1CCCCC1 | 1
O=C(Nc1ccc(S(=O)(=O)NCC2CCCO2)cc1)c1cccc(F)c1 (stereo not drawn) | -91
COc1cccc(-n2nnnc2S(C)(=O)=O)c1 | 48*

Screening data as filed in PubChem.
